# Measurements reported in ChEMBL document CHEMBL3988442, “University of Dundee, Small-Polar-MMV Screening Library” (2021).
# About 1,000 (1.4%) of roughly 69,000 compounds showed an effect of 50% or more. The sample holds strong results, similar compounds and a random draw of the others, so the mix is not that of the screen.
# Test system: Leishmania donovani
# Experiment: Leishmania intramacrophage assay
# Type: functional, organism-based
# Parameters: scale not given: in the data most compounds retested in dose-response had high values
smiles,measurement,setting,value
CCc1cc(NCCc2cnccn2)n2nc(C)c(C)c2n1,Percent Effect,"30.3 µM, […]",3.819%
CNC(=O)[C@H]1CCS(=O)(=O)[C@@H]2CN(Cc3ccc(OC)cc3)C[C@H]12,Percent Effect,"30 µM, 30.03 µM",7.266%
Cc1cccc(C(=O)N2CCCCC2c2nc3cc(F)ccc3[nH]2)n1 (configuration not stated),Percent Effect,"30.3 µM, […]",32.48%
Cc1noc([C@@H]2CC[C@@H]3[C@@H](CCN3c3nnc(C)s3)O2)n1.O=C(O)C(F)(F)F,Percent Effect,"30.3 µM, […]",50.59%
Cc1noc([C@H]2C[C@@H]3CCN(c4nnc(C)s4)C[C@H]3O2)n1.O=C(O)C(F)(F)F,Percent Effect,"30.3 µM, […]",7.673%
Cc1noc([C@@H]2C[C@@H]3CCN(c4nnc(C)s4)C[C@H]3O2)n1.O=C(O)C(F)(F)F,Percent Effect,"30.3 µM, […]",45.73%
O=C(NCCc1nnc2n1CCC2)NCC1(c2ccccc2F)CC1,Percent Effect,"30.3 µM, […]",6.319%
CC(C)NC(=O)C[C@@H]1CCNC[C@@H]1Cc1cc(-c2ccccc2)on1,Percent Effect,"30.3 µM, […]",-4.938%
O=C(NCC1CC2(CO1)CN(c1ncccn1)C2)C1CCC1 (configuration not stated),Percent Effect,"30.3 µM, […]",1.586%
CCOC(=O)N1CCC(NC(=O)Nc2cccnc2OCC)CC1,Percent Effect,30 µM,21.62%
COCCNC(=O)c1cc(-c2ccc3c(c2)CCO3)n[nH]1,Percent Effect,"30.3 µM, […]",-2.658%
O=C(Nc1ccccc1)C1CN(CC2CCOCC2)CC12CCOCC2.O=C(O)C(F)(F)F (configuration not stated),Percent Effect,"30.3 µM, […]",6.071%
O=C(Nc1ccccc1)C1CN(Cc2ccco2)CC12CCOCC2.O=C(O)C(F)(F)F (configuration not stated),Percent Effect,"30.3 µM, […]",14.17%
O=C(Nc1ccccc1)C1CN(CC2CC2)CC12CCOCC2.O=C(O)C(F)(F)F (configuration not stated),Percent Effect,"30 µM, 30.03 µM",52.69%
Cc1nccn1C1CCCN(C(=O)CCNc2ncccn2)C1 (configuration not stated),Percent Effect,30 µM,-4.975%
COc1ncccc1CN1CCc2[nH]nc(C(=O)N(C)C)c2C1,Percent Effect,"30.3 µM, […]",13.46%
FC(F)(F)c1nc(NC2CCCCC2)c2ccccc2n1,Percent Effect,"30.3 µM, […]",22.7%
FC(F)(F)c1nc(NC2CCCC2)c2ccccc2n1,Percent Effect,"30 µM, 30.03 µM",52.6%
FC(F)(F)c1nc(NC2CCc3ncnn3C2)c2ccccc2n1 (configuration not stated),Percent Effect,"30.3 µM, […]",-21.34%
COc1ccc(NC(=O)CCc2c(C)nc3cc(O)nn3c2C)cn1,Percent Effect,"30 µM, 30.03 µM",19.21%
CCC(CC)C(=O)N1CCN(Cc2nc3ccccc3c(=O)[nH]2)CC1,Percent Effect,"30.3 µM, […]",0.3817%
CN(Cc1ccon1)C1CCN(c2cccc(-c3cscn3)c2)CC1,Percent Effect,"30.3 µM, […]",-3.333%
O=C1CCCN1c1cccc(N2CCC(NCCc3cscn3)CC2)c1,Percent Effect,"30.3 µM, […]",16.35%
Cc1cc(CN(C)C2CCN(c3cccc(-c4cscn4)c3)CC2)on1,Percent Effect,"30.3 µM, […]",19.61%
c1cc(-c2cscn2)cc(N2CCC(NCCc3cccs3)CC2)c1,Percent Effect,"30.3 µM, […]",68.46%
CN(C)CCCN(C)C1CCN(c2cccc(-c3cscn3)c2)CC1,Percent Effect,"30.3 µM, […]",61.93%
CC(C)CC(C)NC1CCN(c2cccc(-c3cscn3)c2)CC1 (configuration not stated),Percent Effect,"30.3 µM, […]",17.78%
c1ccc(-c2cccc(N3CCC(NCCc4cscn4)CC3)c2)cc1,Percent Effect,"30.3 µM, […]",97.96%
CN(Cc1nccs1)C1CCN(c2cccc(-c3cscn3)c2)CC1,Percent Effect,"30.3 µM, […]",8.314%
CN(Cc1cnn(C)c1)C1CCN(c2cccc(-c3cscn3)c2)CC1,Percent Effect,"30.3 µM, […]",12%
CC1CN(C(=O)c2cccc(OCc3cscn3)c2)CCO1 (configuration not stated),Percent Effect,30 µM,15.03%
CNC(=O)CN([C@H]1C[C@H]2CCOC[C@H]2C1)S(=O)(=O)c1ccccc1,Percent Effect,"30.3 µM, […]",-15.54%
O=c1oc(-c2cccs2)nn1CC1(O)CCCCC1,Percent Effect,"30.3 µM, […]",-0.7487%
COc1cccc2c1OCC(NCCCOc1cccnc1)C2 (configuration not stated),Percent Effect,"30.3 µM, […]",0.7744%
O=C(O)C(F)(F)F.c1ncn(Cc2cn3c(n2)CN(CC2CCCC2)CC3)n1,Percent Effect,"30.3 µM, […]",-12.84%
CC(NCC1(N(C)C)CCOCC1)c1ccc(SC(F)F)cc1 (configuration not stated),Percent Effect,"30.3 µM, […]",43.5%
CCc1ccc(C(=O)N2CC(C(=O)NC(C)C)C3(CCOCC3)C2)cc1 (configuration not stated),Percent Effect,"30.3 µM, […]",20.17%
CN(C)C(=O)c1cnc2n1CCN(Cc1ccsc1)C2.O=C(O)C(F)(F)F,Percent Effect,"30.3 µM, […]",24.8%
Cc1ccc(C(=O)OC(C)Cn2cccn2)c(=O)[nH]1 (configuration not stated),Percent Effect,"30.3 µM, […]",9.557%
Cc1ccc(C(=O)NCC(C)Cn2cccn2)c(=O)[nH]1 (configuration not stated),Percent Effect,"30.3 µM, […]",5.92%
Cc1ccc(C(=O)NC(C)Cn2cccn2)c(=O)[nH]1 (configuration not stated),Percent Effect,"30.3 µM, […]",61.08%
CCC(O)CN1CCN(C(=O)c2ccn(C)c(=O)c2)CC1 (configuration not stated),Percent Effect,30 µM,25.79%
CSCCC(Nc1nc(C)cc(C)n1)C(=O)NC(C)(C)CO (configuration not stated),Percent Effect,"30.3 µM, […]",-4.466%
COC1CCCN(C(=O)Nc2nc(C)n(C)n2)C1 (configuration not stated),Percent Effect,"30 µM, 30.03 µM",27.05%
O=C(NCCCN1CCc2ccccc2C1)c1cccnc1O,Percent Effect,"30 µM, 30.03 µM",26.46%
O=C(c1ccoc1)N(Cc1ccncc1)C1CC1,Percent Effect,"30.3 µM, […]",53.31%
O=C(c1ccoc1)N(Cc1cccnc1)C1CC1,Percent Effect,"30.3 µM, […]",22.13%
O=C(c1ccoc1)N(Cc1ccccn1)C1CC1,Percent Effect,"30.3 µM, […]",-9.366%
CSc1ccc(-c2nc(CN3CCC(CN)C3)c(C)o2)cc1 (configuration not stated),Percent Effect,"30.3 µM, […]",98.64%
CNC(=O)C1CCN(Cc2nc(-c3ccc(SC)cc3)oc2C)C1 (configuration not stated),Percent Effect,"30.3 µM, […]",7.886%
CSc1ccc(-c2nc(CN3CCC(C(N)=O)CC3)c(C)o2)cc1,Percent Effect,"30.3 µM, […]",-4.149%
CSc1ccc(-c2nc(CN3CCC(NC(C)=O)CC3)c(C)o2)cc1,Percent Effect,"30.3 µM, […]",13.21%
CSc1ccc(-c2nc(CN3C[C@@H](C)NC[C@@H]3C)c(C)o2)cc1,Percent Effect,"30.3 µM, […]",42.57%
CSc1ccc(-c2nc(CN3CCNCC3C)c(C)o2)cc1 (configuration not stated),Percent Effect,"30.3 µM, […]",81.77%
CNS(=O)(=O)c1cc(C(=O)NC2COc3ccccc3C2)ccc1OC (configuration not stated),Percent Effect,"30.3 µM, […]",-9.324%
CN(C)C(=O)c1cccc(CCNc2ccccc2S(C)(=O)=O)c1,Percent Effect,"30.3 µM, […]",7.886%
CN(Cc1cn(C2CCNCC2)nn1)CC1CCCO1 (configuration not stated),Percent Effect,"30.3 µM, […]",7.398%
CCN(Cc1cn(CC2CCNCC2)nn1)CC1CCCO1 (configuration not stated),Percent Effect,"30.3 µM, […]",62.19%
CN(Cc1cn(CC2CCNCC2)nn1)CC1CCCCO1 (configuration not stated),Percent Effect,"30.3 µM, […]",-23.25%
COC[C@H]1CCCN1c1nccc(-c2cnn(-c3ccccc3C)c2)n1,Percent Effect,"30.3 µM, […]",41.43%
Cc1ccccc1-n1cc(-c2ccnc(N3CCCC(O)C3)n2)cn1 (configuration not stated),Percent Effect,"30.3 µM, […]",16.96%
Cc1ccccc1-n1cc(-c2ccnc(N3CCCC(CN)C3)n2)cn1 (configuration not stated),Percent Effect,"30.3 µM, […]",67.45%
COc1ccccc1N1CCN(Cc2nccc(OC)c2OC)CC1=O,Percent Effect,"30.3 µM, […]",-10.47%
CN(Cc1ccc2c(c1)OCO2)C(=O)c1ccc(C2CCCO2)s1 (configuration not stated),Percent Effect,"30.3 µM, […]",-16.35%
CC1CCCN(CCCNC(=O)Cc2csc(-c3ccoc3)n2)C1 (configuration not stated),Percent Effect,"30.3 µM, […]",9.746%
O=C(CCNc1ncccn1)NCc1ccc(Br)s1,Percent Effect,"30.3 µM, […]",14.9%
Cc1nn(C)c(C)c1CN(C)c1nc(C2CC2)nc2c(C)nn(C)c12,Percent Effect,"30.3 µM, […]",-21.06%
Cc1nn(C)c2c(N(C)Cc3cccs3)nc(C3CC3)nc12,Percent Effect,"30.3 µM, […]",56.51%
Cc1nn(C)c2c(N(C)Cc3ccco3)nc(C3CC3)nc12,Percent Effect,"30.3 µM, […]",10.49%
CN1CCOC(CNCCOc2cccc(C#N)c2)C1 (configuration not stated),Percent Effect,"30.3 µM, […]",25.34%
Cn1cccc1C(=O)NCc1cn2c(n1)CN(CC1CCOC1)CC2 (configuration not stated),Percent Effect,"30.3 µM, […]",22.42%
CC(C)CCN1CCN(C(=O)c2ccc(=O)[nH]n2)CC1,Percent Effect,"30.3 µM, […]",20.4%
Cc1cc(NC(=O)CN2CCCC2c2noc(C(C)C)n2)on1 (configuration not stated),Percent Effect,30 µM,7.102%
O=C(Cn1ccc2c(Cl)cccc21)N1CCCC1,Percent Effect,"30.3 µM, […]",16.62%
CC(=O)N1CCN(C(=O)Cn2ccc3c(Cl)cccc32)CC1,Percent Effect,"30.3 µM, […]",1.884%
CN1CCN(C(=O)Cn2ccc3c(Cl)cccc32)CC1,Percent Effect,"30.3 µM, […]",54.77%
Cc1cc(C)c(CNC(=O)N2CCN(c3ncccn3)CC2)c(=O)[nH]1,Percent Effect,"30 µM, 30.03 µM",-5.034%
Cc1cccc(CNC(CN2CCN(C)CC2)c2ccccc2)c1 (configuration not stated),Percent Effect,"30 µM, 30.03 µM",98.99%
Cc1cc(C)cc(CNC(c2ccccc2)c2nccn2C)c1 (configuration not stated),Percent Effect,30 µM,35.61%
CNS(=O)(=O)c1cccc(C(C)NCc2cccc(O)c2)c1 (configuration not stated),Percent Effect,"30.3 µM, […]",23.7%
COc1cccc(CNC(CN2CCN(C)CC2)c2ccccc2)c1 (configuration not stated),Percent Effect,"30 µM, 30.03 µM",76.19%
O=C(C(CNCc1cccc(O)c1)c1ccccc1)N1CCOCC1 (configuration not stated),Percent Effect,"30.3 µM, […]",17.14%
COc1cccc(C(=O)N2CCN(CC(O)c3ccccc3)CC2)c1 (configuration not stated),Percent Effect,"30.3 µM, […]",-2.836%
COCCN1CCC(NCc2cccc(C)c2)C1 (configuration not stated),Percent Effect,30 µM,11.56%
COc1ccc(C(CN2CCN(C)CC2)Nc2ncccn2)cc1 (configuration not stated),Percent Effect,"30.3 µM, […]",-7.981%
O=C(c1nnn(-c2ccc(F)cc2)n1)N1CCC(O)CC1,Percent Effect,"30.3 µM, […]",1.215%
O=C(c1cn(CCN2CCCCC2)nn1)N1CCSCC1,Percent Effect,"30.3 µM, […]",25.8%
CC(O)CN1CC(C)(C)CN(C(=O)CCc2ccccc2)CC1=O (configuration not stated),Percent Effect,"30.3 µM, […]",-1.72%
O=C(CN1CCOC(Cn2cccn2)C1)NCCc1ccc(F)cc1 (configuration not stated),Percent Effect,"30 µM, 30.03 µM",1.853%
COCCn1c2c(ccc1=O)CCN(C(=O)Cc1ccsc1)CC2,Percent Effect,"30.3 µM, […]",55.32%
O=C(Cc1ccsc1)N1CCc2ccc(=O)n(CC3CC3)c2CC1,Percent Effect,"30.3 µM, […]",10.53%
COCCn1c2c(ccc1=O)CCN(C(=O)Cc1cccs1)CC2,Percent Effect,"30.3 µM, […]",20.34%
O=C(O)c1cccc(S(=O)(=O)N2CCOc3ccccc32)c1,Percent Effect,30 µM,14.21%
COc1cc2c(cc1C1CC(=O)NCc3nc(N(C)C)sc31)CCC2 (configuration not stated),Percent Effect,"30.3 µM, […]",11.87%
COc1ccc(C2CC(=O)NCc3nc(N(C)C)sc32)c(O)c1 (configuration not stated),Percent Effect,"30.3 µM, […]",16.16%
COc1ccc(C(C)C)cc1C1CC(=O)NCc2nc(N(C)C)sc21 (configuration not stated),Percent Effect,"30.3 µM, […]",60.09%
C[C@@H]1CN(C2CCN(c3ccccc3)CC2)CC[C@@]1(O)C1CCOCC1,Percent Effect,"30.3 µM, […]",22.22%
C[C@@H]1CN(C2Cc3ccccc3C2)CC[C@@]1(O)C1CCOCC1,Percent Effect,"30.3 µM, […]",63.81%
C[C@@H]1CN(C2CCCCC2)CC[C@@]1(O)C1CCOCC1,Percent Effect,"30.3 µM, […]",-0.4391%
CN(C)C(=O)NC1COC2(CCN(Cc3nccn3C)CC2)C1 (configuration not stated),Percent Effect,"30 µM, 30.03 µM",3.872%
c1cnnc(N2CCCC2CNCc2nc(-c3ccoc3)no2)c1 (configuration not stated),Percent Effect,30 µM,14.13%
COC(=O)c1cccn1C1CCN(Cc2cccnc2)CC1,Percent Effect,30 µM,38.52%
